# Screening results deposited in PubChem by The Scripps Research Institute Molecular Screening Center.
# GPR151 ag: activators of human GPR151, primary screen, cell-based, PathHunter beta-arrestin, luminescence | G-protein coupled receptor 151 (Homo sapiens), Q8TDV0 | PathHunter beta-arrestin GPR151 cells | activation, % at 11.2 µM | 650,000 compounds, 1% hits; in the data active = activation above about 4.9%
# MITF primary: MITF inhibitors, primary screen, biochemical, AlphaScreen, human | AlphaScreen MITF homodimerization, bead proximity signal | inhibition, % at 2.6 µM | 650,000 compounds, 0.91% hits | AID 1259374, 2018; in the data active = inhibition above about 50%
# Target sequence (O75030 whole entry, looked up): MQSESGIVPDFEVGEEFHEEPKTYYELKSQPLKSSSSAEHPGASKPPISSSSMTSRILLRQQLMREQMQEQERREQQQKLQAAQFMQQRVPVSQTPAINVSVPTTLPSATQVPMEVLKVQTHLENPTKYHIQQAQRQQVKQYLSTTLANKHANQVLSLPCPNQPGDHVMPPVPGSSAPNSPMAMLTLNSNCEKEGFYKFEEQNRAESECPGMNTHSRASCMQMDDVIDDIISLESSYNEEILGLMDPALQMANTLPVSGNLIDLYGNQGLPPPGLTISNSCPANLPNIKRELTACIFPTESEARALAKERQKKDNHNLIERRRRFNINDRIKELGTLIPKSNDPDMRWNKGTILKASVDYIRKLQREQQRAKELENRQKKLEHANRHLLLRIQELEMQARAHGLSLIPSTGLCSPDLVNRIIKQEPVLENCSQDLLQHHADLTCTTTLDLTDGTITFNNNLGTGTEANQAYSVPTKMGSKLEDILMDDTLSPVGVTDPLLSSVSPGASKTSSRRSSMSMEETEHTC
# FBW7 activator: FBW7 E3 ligase activators, primary screen, biochemical, AlphaScreen, human; F-box/WD repeat-containing protein 7 (Homo sapiens), Q969H0; AlphaScreen FBW7–phospho-cyclin E peptide binding, activator screen; normalized activity (activation), % at 26.1 µM; 650,000 compounds, 0.13% hits; AID 1259310, 2017; in the data active = normalized activity above about 1.9%;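 note: purified mutant Fbw7 with reduced substrate affinity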
# TEAD-YAP block: TEAD-YAP interaction inhibition, primary screen, TEAD-YAP interaction inhibitor project, luminescence, HEK-TIYL cells | TEAD-Gal4/YAP UAS-luciferase luminescence | inhibition, % at 9.12 µM | 640,000 compounds, 1.4% hits | AID 1259422, 2018; in the data active = inhibition above about 32%
# GPR151 confirm: GPR151 activators, triplicate retest, confirmation, cell-based, PathHunter beta-arrestin, luminescence | shares compounds with GPR151 ag | GPR151 PathHunter beta-arrestin cells, 90 min; % of EA-reagent control over plate median | activation, % at 11.2 µM | 6,700 tested, under 10 active | AID 1508609, 2020;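 active = mean percent activation across replicates above the confirmation screen cutoff of 4.91%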
# GPR119 ag: GPR119 activators in beta-arrestin cells, counter-screen for GPR151 activator project, cell-based, PathHunter beta-arrestin, luminescence, triplicate; activation, % at 11.2 µM; 90 min; 0 = compound-well median, 100 = enzyme-acceptor control; 6,700 compounds, 0.3% hits; shares compounds with GPR151 ag;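 active = mean percent activation in the counterscreen above 29.09%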;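 note: counterscreen on off-target GPR119 to flag nonselective hits from the GPR151 activator screen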
# Numbers stand for hits; – = inactive; · = not tested or not shown. Rows were chosen to be rich in hits. Some 3.5% of all compounds tested hit in one or more screens of this group.
SMILES,GPR151 ag,MITF primary,FBW7 activator,TEAD-YAP block,GPR151 confirm,GPR119 ag
CCOC(=O)c1sc2ncn(C(C)C(=O)OC(C)C)c(=O)c2c1C (stereo not given),–,–,–,–,·,·
OC1CCN(Cc2cccc(Oc3ccccc3)c2)CC1,–,–,–,–,·,·
Cn1c(=O)c2c(SCC(=O)O)nc(-c3ccco3)nc2n(C)c1=O,–,–,–,–,·,·
c1cncc(CSc2ccc(-c3cccnc3)nn2)c1,7.0,–,–,–,–,–
Cc1cccc(C(=O)N/N=C/c2ccccc2F)c1,–,–,–,–,·,·
O=c1c(NC2CC2)c(N2CCN(c3ccc4cccc(-c5ccccc5F)c4n3)CC2)c1=O,5.3,–,–,60,–,31
C=CCSc1ncnc2sc(C)c(C)c12,5.3,–,–,–,–,–
COc1ccccc1CNC(=O)CCc1cn(C)c2ccccc12,5.9,–,–,–,–,–
CN(CCc1ccccc1)C(=O)c1nc2sccn2c1CN1CCCC(CO)C1 (stereo not given),–,–,–,–,·,·
CCOC(=O)c1ccc(NC(=O)CSc2ccc3nnc(-c4ccncc4)n3n2)cc1,–,–,–,–,·,·
CC(C)(CO)NCc1ccc(Br)cc1,5.3,–,–,–,–,–
O=C(CNCc1cccc(Cl)c1)NCCNC(=O)CNCc1cccc(Cl)c1,–,–,–,–,·,·
CC1CCN(C(=O)CSc2nc(=O)n(CCO)c3c2CCCC3)CC1,8.3,–,–,–,–,–
COc1ccc(Cl)cc1N1CC(C(=O)Nc2c(C)cccc2C)CC1=O (stereo not given),8.3,–,–,–,–,–
O=C(Nc1ccc2c(c1)OCO2)c1ccnc(NCCN2CCOCC2)c1,7.1,–,–,–,–,–
CS(=O)(=O)N(CC(=O)Nc1cccc(F)c1)Cc1ccccc1,6.3,–,–,–,–,–
CCN1CCC(N(Cc2ccc(F)cc2)C(=O)Nc2cc(F)ccc2F)CC1,5.1,–,–,–,–,–
CC(=O)c1ccccc1-c1ccc2c(c1)CC(CNC(=O)c1ccccn1)O2 (stereo not given),–,–,–,–,·,·
COc1ccc(-c2ccc(/C=N/N3C(=O)C4C5C=CC(C6CC56)C4C3=O)o2)c([N+](=O)[O-])c1 (stereo not given),5.0,–,–,–,–,–
CCC(=O)NC(NC(=S)Nc1ccc(C(=O)O)cc1)C(Cl)(Cl)Cl (stereo not given),–,–,–,–,·,·
CCOc1ccc(N2CC(C(=O)OC)CC2=O)cc1 (stereo not given),6.4,–,–,–,–,–
COc1ccc(C(=O)NC(=S)N2CCSCC2)cc1,–,–,–,–,·,·
Nc1ccc(C(=O)N/N=C2\CCCc3ccccc32)cc1,–,–,–,–,·,·
COc1ccc(NC(=O)Cc2ccccc2[N+](=O)[O-])cc1OC,6.5,–,–,–,–,–
Cc1nc2cc(-c3cccc(F)c3)nn2c(NCCN)c1C,5.2,–,–,–,–,–
SMILES,GPR151 ag,MITF primary,FBW7 activator,TEAD-YAP block,GPR151 confirm,GPR119 ag
Clc1ccc(Cn2cc(/C=N/n3cnnc3)c3ccccc32)cc1,6.2,–,–,–,–,–
CCCCNC(=O)c1cnn2c(C)c(Cc3ccc(F)cc3)c(C)nc12,8.3,–,–,–,–,–
Cc1ccc(OCC(=O)Nc2cccc(NC(=O)c3cccs3)c2)cc1,–,–,–,–,·,·
CCOC(=O)CSc1ccc(C(=O)N(CC)CC)cc1[N+](=O)[O-],6.8,–,–,–,–,–
CCOc1ccc(N2C(=O)CC(Sc3nc4c(cc3C#N)CCCCC4)C2=O)cc1 (stereo not given),–,–,–,–,·,·
CCN1C(=O)[C@H]2[C@H]3[C@H](O)[C@H](O)C/C(=N\OCC(C)C)[C@@H]3CC[C@H]2C1=O,6.6,–,–,·,–,–
COc1ccc(NC(=O)c2nnn(Cc3ccccc3)c2N)cc1,8.1,–,–,–,–,–
CCc1nc(SCC(=O)Nc2ccc(S(N)(=O)=O)cc2)n[nH]1,–,–,–,–,·,·
CC(Sc1nc(-c2ccco2)nc2c1c(=O)n(C)c(=O)n2C)C(=O)O (stereo not given),9.6,–,–,–,–,–
Cc1cc(NC(=O)CSc2nc3c(sc(=S)n3Cc3ccco3)c(=O)n2-c2ccccc2)n[nH]1,–,–,–,–,·,·
Clc1nc(NCc2ccccc2)c2ncn(-c3ccccc3)c2n1,5.0,–,–,–,–,–
Cn1c2c(c(=O)n(C)c1=O)C(c1ccccc1Cl)CC(=O)N2 (stereo not given),8.6,–,–,–,–,–
CCOc1cc(C=C2C(=O)c3ccccc3C2=O)ccc1OC(C)=O,10,–,–,–,–,–
CCc1cc2c(SCC(=O)c3ccccc3)ncnc2s1,–,–,–,–,·,·
Cc1nc(-c2c(C(F)(F)F)oc3c(CN(C)C)c(O)ccc3c2=O)cs1,5.1,–,–,–,–,–
COc1ccc(OC)c(C(=O)c2oc3ccc(Cl)cc3c2N)c1,6.3,–,–,50.4,–,–
COC(=O)c1ccccc1NC(=O)CN(c1ccccc1Cl)S(C)(=O)=O,–,–,–,–,·,·
O=C(Nc1ccc(F)c(Cl)c1)c1cc(S(=O)(=O)N(Cc2ccco2)CC2CCCO2)ccc1F (stereo not given),–,–,–,–,·,·
O=C(Cn1ccc([N+](=O)[O-])n1)NCc1ccccc1,–,–,–,–,·,·
CCNC(=O)c1ccc(-c2ccccc2)cc1,–,–,–,–,·,·
O=C(Nc1ccc(Cl)c(-c2nc3ccccc3o2)c1)c1ccc(I)o1,–,–,–,–,·,·
CC(NC(=O)C1CC(Cc2cccc(F)c2)=NO1)c1ccccc1Cl (stereo not given),–,–,–,–,·,·
OCCOCCNc1ncnc2ccc(I)cc12,5.4,–,–,–,–,–
CC(=O)c1ccc(Nc2c(-c3ccccc3)c(=O)c2=O)cc1,5.4,–,–,–,–,–
COc1cccc(CCN2C(=O)CCC2CCNCc2cccc(F)c2)c1 (stereo not given),5.1,–,–,–,–,–
O=C(Cn1ncc2ccccc21)N1CCC(Cc2ccccc2)CC1,–,–,–,–,·,·
C(=N/Nc1nccs1)/c1cccc(OCc2ccccc2)c1,–,–,–,–,·,·
